Source: PubChem (Johns Hopkins Ion Channel Center)
KCNQ2 enhance: KCNQ2 (rat) channel potentiation. B-score at 10 µM. CHO-K1 KCNQ2, FluxOR thallium flux fluorescence; active compounds read high. 310,000 tested, 0.54% active. O88943;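 active means fluorescence ratio B-score at least 3 SD of library B-scores, with initial fluorescence B-score within 3 of them, cut at about 5.3 in these data; same plate scores as AID 2156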;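 further: B-score of peak minus minimum over baseline fluorescence ratio after K+ and Tl+ stimulus; positive B-score means potentiation of KCNQ2 with more thallium influx and brighter signal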
KCNQ2 block: inhibitors of rat KCNQ2 potassium channel; O88943; CHO-K1 KCNQ2, FluxOR thallium flux, 20 min; active compounds read low; B-score at 10 µM; 310,000 tested, 1.1% active; AID 2156;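 active means fluorescence ratio B-score at most minus 3 library SDs, with starting brightness B-score within 2 library SDs, cut at about -5.5 in these data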
Kir21 confirm: confirmation of mouse Kir2.1 potassium channel inhibitors. shares compounds with KCNQ2 enhance. Kir2.1-expressing cells, FluxOR thallium flux fluorescence; active compounds read low. Tl flux remaining, % of negative control (active compounds read low), % at 10 µM. 2,300 tested, 41% active;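 active means Primary-screen hit whose thallium flux fell at least 3 control SD below untreated wells in both duplicates, with normal baseline fluorescence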
Target sequence (P35561 whole entry, looked up): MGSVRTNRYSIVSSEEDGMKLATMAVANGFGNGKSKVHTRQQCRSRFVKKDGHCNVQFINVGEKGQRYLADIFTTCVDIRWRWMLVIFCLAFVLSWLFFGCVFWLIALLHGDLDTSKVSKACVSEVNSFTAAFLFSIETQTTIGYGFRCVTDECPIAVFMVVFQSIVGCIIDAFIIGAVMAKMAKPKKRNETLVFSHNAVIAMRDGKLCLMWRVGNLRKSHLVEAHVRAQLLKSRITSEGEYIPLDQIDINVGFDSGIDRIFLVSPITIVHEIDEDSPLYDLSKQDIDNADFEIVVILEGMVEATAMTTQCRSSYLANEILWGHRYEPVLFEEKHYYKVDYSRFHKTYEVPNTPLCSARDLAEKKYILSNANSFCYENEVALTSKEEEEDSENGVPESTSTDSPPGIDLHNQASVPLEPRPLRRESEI
HEK293 Tl flux: parental HEK293 activity in Kir2.1 inhibitor counter-screen | AID 2105 | 2,300 tested, 19% active | FluxOR signal as % of negative control (100 = no effect), % at 10 µM | parental HEK293 cells, FluxOR thallium flux fluorescence; 0% = unstimulated blank wells | shares compounds with KCNQ2 enhance;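 active means dye signal at least 3 control SD above or below untreated wells in both duplicates, raw fluorescence within 3, either direction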;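 further: percent is based on the flux ratio of peak minus minimum fluorescence over baseline F0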
CHO-K1 Tl ctr: alters thallium flux in parental CHO-K1 cells, KCNQ2 counter-screen. shares compounds with KCNQ2 enhance. FluxOR thallium flux fluorescence; zero = vehicle mean+3SD, 100% = vehicle-minus-blank window. activity increase over 3SD of controls, % at 10 µM. 1,200 tested, 43% active;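 active means signal rise of at least 3 SD above the untreated control mean, in both duplicate wells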;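 further: counter screen of KCNQ2 potentiator hits so any rise reflects channel-independent effects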
KCNQ1 sel pot: human KCNQ1 counter-target activity of KCNQ2 potentiators | shares compounds with KCNQ2 enhance | CHO KCNQ1 stable, FluxOR thallium flux fluorescence; beyond 3SD, as % of vehicle-control signal | activation over 3SD threshold, % at 10 µM | 1,200 tested, 28% active | AID 2283;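 active means fluorescence ratio rise of at least 3 SD of vehicle wells above their mean, in both replicate wells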
KCNQ2 pot conf: rat KCNQ2 channel potentiator confirmation. shares compounds with KCNQ2 enhance. CHO-KCNQ2 cells, FluxOR thallium flux fluorescence. 1,200 tested, 68% active. AID 2287. potentiation, less the hit threshold, % at 10 µM;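 active means fluorescence ratio rising 3 SD or more over the vehicle control mean in both replicates, plus primary screen hit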;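 further: peak minus minimum thallium fluorescence divided by baseline after K/Tl stimulus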
Kir21 spec: selectivity of KCNQ2 potentiators: effect on mouse Kir2.1; HEK293 Kir2.1, FluxOR thallium flux fluorescence; AID 2345; activity over 3SD threshold, % at 10 µM; 1,200 tested, 2% active; shares compounds with KCNQ2 enhance;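 active means fluorescence ratio rise of at least 3 SD above the vehicle-control mean, seen in both replicates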
KCNQ2 W236L pot: rat KCNQ2 W236L mutant potentiation by KCNQ2 potentiators. current increase over 3SD of negative controls (%), active compounds read high, % at 25 µM. CHO KCNQ2-W236L, automated patch clamp current. shares compounds with KCNQ2 enhance. 940 tested, 10% active;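 active means current increase at least 3 SD of the untreated controls above them in both duplicate recordings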
A number is an active result; i = inactive; nt = not tested or not shown; ! = not confirmed by another sample. Hits are enriched below; roughly 1.6% of the tested compounds scored in any of these assays.

SMILES	KCNQ2 enhance	KCNQ2 block	Kir21 confirm	HEK293 Tl flux	others
COC(=O)C(C)Oc1cc(C)ccc1COc1ccc(-n2nc(C)n(C(F)F)c2=O)cc1 (stereo not given)	nt	i	nt	nt
CCOC(=O)CSc1nc2c(c(-c3ccc(C)o3)c1C#N)CCCC2	7.21	i	i	i	CHO-K1 Tl ctr=112.7;KCNQ1 sel pot=i;KCNQ2 pot conf=6.3;Kir21 spec=i;KCNQ2 W236L pot=i
COc1cc2cc(C(=O)N3CCN(Cc4ccc5c(c4)OCO5)CC3)c(=O)oc2cc1OC	nt	i	nt	nt
CC(C)OC(=O)CSc1nnc(CNc2cccc(Cl)c2)n1C	i	i	nt	nt
CCc1ccc(C(C)NC(=O)C2CCCC2)cc1 (stereo not given)	11.7	i	i	i	CHO-K1 Tl ctr=9.3;KCNQ1 sel pot=i;KCNQ2 pot conf=18.1;Kir21 spec=i;KCNQ2 W236L pot=i
C=CCc1cc(/C=C2/NC(=O)N(CC(=O)OC)C2=O)cc(OC)c1O	i	i	nt	nt
COC(=O)CSc1nc2c(c(-c3ccc(O)cc3)c1C#N)CCCC2	nt	i	nt	nt
COc1ccccc1NC(=O)c1ccc2c(c1)N(CC(=O)NC(C)(C)C)C(=O)C(C)(C)O2	nt	i	nt	nt
CCC(=O)Nc1cc2c3c(c1)CCC(=O)N3CCC2	nt	i	nt	nt
CC(=O)NCCc1c[nH]c2ccc(O)cc12	nt	i	nt	nt
Cc1ccc(OCC(=O)N2N=C(C(F)(F)F)CC2(O)C(C)(C)C)cc1C (stereo not given)	nt	i	nt	nt
CSc1ncccc1C(=O)OCC(=O)c1cccc(Br)c1	i	i	nt	nt
Cc1c(C(=O)NC(C)C)c(-c2ccccc2)nn1-c1ccccc1	nt	i	nt	nt
COc1ccc(C(=O)COC(=O)c2cc(=O)[nH]c3ccccc23)c(OC)c1	i	i	nt	nt
COCCCn1c(=S)[nH]c2sc3c(c2c1=O)CCCS3	7.2	i	i	285%	CHO-K1 Tl ctr=i;KCNQ1 sel pot=47;KCNQ2 pot conf=24;Kir21 spec=i;KCNQ2 W236L pot=i
CN1C(=O)C(C)(C)N(C(=O)c2cccc([N+](=O)[O-])c2)c2ccccc21	nt	i	nt	nt
C=CCNC(=O)C(=O)c1cccn1-c1ccsc1C(=O)OC	nt	i	nt	nt
Cc1cc(C)c(C)c(N=Nc2nc3ccccc3n2C)c1C	nt	i	nt	nt
O=C(Nc1ccccc1F)c1ccc(C(=O)c2ccccc2)cc1	nt	i	nt	nt
COc1ccccc1NC(=O)CC12CC3CC(CC(Br)(C3)C1)C2	6.7	i	i	i	CHO-K1 Tl ctr=i;KCNQ1 sel pot=41;KCNQ2 pot conf=23;Kir21 spec=i;KCNQ2 W236L pot=i
COC(=O)c1ccc(NC(=O)CCC(=O)c2ccc(F)cc2)cc1	i	i	nt	nt
CCOc1ncccc1C(=O)Nc1c(C)n(C)n(-c2ccccc2)c1=O	nt	i	nt	nt
COc1cccc(CC(=O)Nc2cc(C(F)(F)F)ccc2N2CCCC2)c1	5.4	i	i	i	CHO-K1 Tl ctr=i;KCNQ1 sel pot=i;KCNQ2 pot conf=i;Kir21 spec=i;KCNQ2 W236L pot=i
Cc1cnc(C(=O)Oc2ccc(-c3ccccc3)cc2)cn1	i	i	nt	nt
C/C(=C/CCC(C)C1CCC2(C)C3CCC4C(C)(C)C(=O)CCC4(C)C3=CCC12C)C(=O)O (stereo not given)	i	i	nt	nt
SMILES	KCNQ2 enhance	KCNQ2 block	Kir21 confirm	HEK293 Tl flux	others
CCN(CC)CCNc1nc(C(F)(F)F)nc2c1nnn2Cc1ccccc1	i	i	nt	nt
CCN1CCN(Cc2ccc(NC(=O)c3cc(NC(=O)C(=O)c4c[nH]c5ccccc45)cc(OC)c3)cc2C(F)(F)F)CC1	nt	i	nt	nt
CCSC(=S)c1c(C)[nH]n(-c2ccccc2)c1=O	7	i	i	222%	CHO-K1 Tl ctr=i;KCNQ1 sel pot=i;KCNQ2 pot conf=i;Kir21 spec=i;KCNQ2 W236L pot=i
O=C(CNC(=O)c1sc2ccccc2c1Cl)Nc1ccccc1F	i	i	nt	nt
O=c1c2cc(Cl)ccc2nc(-c2ccccc2)n1O	6.5	i	i	326%	CHO-K1 Tl ctr=5.6;KCNQ1 sel pot=9.7;KCNQ2 pot conf=38;Kir21 spec=i;KCNQ2 W236L pot=i
CC1CCN(c2cc(C#N)c(C#N)cc2[N+](=O)[O-])CC1	i	i	nt	nt
O=C(Cn1c(CO)nc2ccccc21)Nc1ccccc1Cl	i	i	i	i
